Assay results: PubChem BioAssay (NCATS)
Values joined by “and” are separate entries in the source; they are usually repeats but may differ in a detail not shown here. Identical values can stand only once. Results filed as inconclusive are left out. Active and inactive are the calls of the source. Calls come from the whole dose curve; as a rule, active = well fitted curve in the direction sought with a large enough effect; inconclusive = small, poorly fitted or top-dose-only effect, or another doubt; inactive = no such curve, though single readings can be large; an effect the other way counts as inactive or inconclusive.

Tests used:
[1] = molecular target: Cellular tumor antigen p53 (Homo sapiens) (UniProt P04637); assay: Primary qHTS for small molecule compounds that upregulate eGFP-tagged delta133p53alpha (in N-terminal) cells. (AID 2060322); conditions: NCI-H358 eGFP-delta133p53alpha fluorescence, 24 h; activation: active compounds read high;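 note: cells pre-induced with doxycycline then dosed without doxycycline; series mostly up to about 56 µM; 0% = DMSO vehicle and 100% = reference activator; nearly all actives have a fitted effect of over 75% in size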
Method in brief: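 NCI-H358 cells pre-induced 24 h with 10 ng/ml doxycycline for eGFP-delta133p53alpha, plated dox-free and exposed 24 h at 37C to titrated compounds. Fixed, Hoechst-stained; gated GFP peak intensity by laser scanning cytometry, normalized to DMSO (0%) and 57.5 uM 5-azacytidine (100%).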

[2] = molecular target: Aldehyde dehydrogenase, mitochondrial (Homo sapiens) (UniProt P05091); assay: qHTS for Inhibitors of the Aldehyde Dehydrogenase Family (ALDH2) Primary screen (AID 2061308);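 note: plate controls were vehicle for no effect and reference inhibitor for full effect; nearly all actives have a fitted effect of over 55% in size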
[3] = molecular target: Retinaldehyde dehydrogenase 3 (Homo sapiens) (UniProt P47895); assay: qHTS for Inhibitors of the Aldehyde Dehydrogenase Family (ALDH1A3) Primary screen (AID 2061315);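 note: plate controls were DMSO vehicle for no effect and reference inhibitor for full effect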

Chain of Cellular tumor antigen p53 (Homo sapiens) (P04637 whole entry, looked up): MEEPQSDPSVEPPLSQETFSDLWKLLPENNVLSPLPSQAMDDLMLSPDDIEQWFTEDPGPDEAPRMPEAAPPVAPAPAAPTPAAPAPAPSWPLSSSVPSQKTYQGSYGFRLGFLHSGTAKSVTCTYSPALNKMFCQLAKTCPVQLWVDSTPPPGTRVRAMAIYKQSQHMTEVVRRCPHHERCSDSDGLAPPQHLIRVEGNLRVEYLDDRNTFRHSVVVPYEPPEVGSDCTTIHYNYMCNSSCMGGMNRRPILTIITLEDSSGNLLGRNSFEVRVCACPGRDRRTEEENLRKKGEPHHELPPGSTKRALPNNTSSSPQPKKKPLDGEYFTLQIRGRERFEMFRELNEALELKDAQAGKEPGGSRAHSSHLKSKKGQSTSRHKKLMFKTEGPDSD

CC1=C2C(=O)O[C@@H](c3ccoc3)[C@]2(C)CCC1
inactive: activation [1] -11.6% and -7% | Potency [2] | Potency [3]

CC1=CCC[C@@H]2[C@@](C)(CCc3ccoc3)[C@H](C(=O)O)CC[C@@]12C
inactive: activation [1] 14.3% | Potency [2] | Potency [3]

CC1(C)CC[C@]23CO[C@@]4(CCC5[C@@]6(C)CC[C@H](O[C@@H]7OC[C@H](O[C@@H]8O[C@H](CO)[C@@H](O)[C@H](O)[C@H]8O[C@@H]8OC[C@@H](O)[C@H](O)[C@H]8O)[C@H](O)[C@H]7O)[C@@](C)(CO)C6CC[C@@]5(C)[C@]4(C)CC2=O)[C@@H]3C1 (stereo partly drawn)
inactive: activation [1] 18.3% | Potency [2] | Potency [3]

C[C@@H]1O[C@@H](O[C@H]2[C@H](O)[C@@H](C(=O)O)O[C@@H](O[C@H]3CC[C@@]4(C)C(CC[C@]5(C)C4CC=C4C6CC(C)(C)CC[C@]6(C(=O)O)CC[C@]45C)C3(C)C)[C@@H]2O[C@@H]2O[C@H](CO)[C@@H](O)[C@H](O)[C@H]2O)[C@H](O)[C@H](O)[C@H]1O (stereo partly drawn)
inactive: activation [1] -2.29% | Potency [2] | Potency [3]

COC1C=C(C)C(O)(CO)C2(C)CCCC(C)(C)C12 (stereo not drawn)
inactive: activation [1] 13% | Potency [2] | Potency [3]

COc1cc(O[C@@H]2O[C@H](CO)[C@@H](O)[C@H](O)[C@H]2O)c(CCC(=O)OC[C@H]2O[C@@H](Oc3cc(OC)c(C4OC(=O)C(C)(O)C4O)cc3CCC(=O)O)[C@H](O)[C@@H](O)[C@@H]2O)cc1C1OC(=O)C(C)(O)C1O (stereo partly drawn)
inactive: activation [1] -6.11% | Potency [2] | Potency [3]
